Our source for the Potency and activity change, negative = inhibition values is PubChem BioAssay (Tox21).

Structures are written as SMILES. Records with an inconclusive call do not appear. Values without a mark were called inactive. Activity calls are given as the source filed them. The call rests on the fitted dose curve; in most records, active means well fitted curve in the direction sought with a large enough effect in the repeat runs; inconclusive means weak or mixed curves; inactive means no such curve, though single readings can be large; an effect the other way counts as inactive or inconclusive.

Test [1] has as its target Cytochrome P450 1A2 (Homo sapiens) (UniProt P05177). The test can be described thus: Cytochrome P450 Family 1 Subfamily A Member 2 (CYP1A2) small molecule antagonists: luciferase reporter qHTS assay (AID 1671199). Further: potency means the concentration at half of the fitted maximal effect. On activity change, negative = inhibition: series mostly up to about 120 µM. Summed up: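 Quantitative high-throughput format using the P450-Glo CYP1A2 system. Reaction initiated by NADPH regeneration solution, 1 h at room temperature, then stopped with detection reagent; luminescence measured 20 min later.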
(In general: In a reporter assay the amount or activity of a reporter protein is the signal.)

The target in test [2] is Voltage-gated inwardly rectifying potassium channel KCNH2 (Homo sapiens) (UniProt Q12809). Briefly: Human Ether-a-go-go-Related Gene (hERG) channel small molecule antagonists: fluorescence cell-based qHTS assay (AID 1671200). Further: potency means the concentration at half of the fitted maximal effect.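 On activity change, negative = inhibition: hERG-expressing U2OS cells given a thallium stimulus after FluxOR II dye loading; series mostly up to about 77 µM.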 Put shortly:
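Thallium served as the potassium surrogate; its influx into dye-loaded U2OS cells carrying the channel was measured by fluorescence over 2 min.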

Test [3] has as its target Cytochrome P450 2C9 (Homo sapiens) (UniProt P11712). Briefly: Cytochrome P450 Family 2 Subfamily C Member 9 (CYP2C9) small molecule antagonists: luciferase reporter qHTS assay (AID 1671198). Further: potency means the concentration at half of the fitted maximal effect. On activity change, negative = inhibition: series mostly up to about 120 µM. Summed up:
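P450-Glo proluciferin substrate with CYP2C9 enzyme; 10 min RT preincubation, then NADPH regeneration 1 h at 37C; luciferin detection reagent 20 min RT, luminescence in relative luminescence units.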

In test [4] the target is Cytochrome P450 3A4 (Homo sapiens) (UniProt P08684). Briefly: Cytochrome P450 Family 3 Subfamily A Member 4 (CYP3A4) small molecule antagonists: luciferase reporter qHTS assay (AID 1671201). Further: series mostly up to about 120 µM. Put shortly:
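Relative luminescence units after 20 min with luciferin detection reagent served as read-out. Beforehand, CYP3A4 turned over a proluciferin substrate for 1 h at room temperature with NADPH regeneration, following 10 min compound preincubation.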
Further: nearly all actives have a fitted effect of over 50% in size.
On the % scale 0 is the no-effect control and ±100 the full control effect.

Chain of Voltage-gated inwardly rectifying potassium channel KCNH2 (Homo sapiens) (Q12809 whole entry, looked up): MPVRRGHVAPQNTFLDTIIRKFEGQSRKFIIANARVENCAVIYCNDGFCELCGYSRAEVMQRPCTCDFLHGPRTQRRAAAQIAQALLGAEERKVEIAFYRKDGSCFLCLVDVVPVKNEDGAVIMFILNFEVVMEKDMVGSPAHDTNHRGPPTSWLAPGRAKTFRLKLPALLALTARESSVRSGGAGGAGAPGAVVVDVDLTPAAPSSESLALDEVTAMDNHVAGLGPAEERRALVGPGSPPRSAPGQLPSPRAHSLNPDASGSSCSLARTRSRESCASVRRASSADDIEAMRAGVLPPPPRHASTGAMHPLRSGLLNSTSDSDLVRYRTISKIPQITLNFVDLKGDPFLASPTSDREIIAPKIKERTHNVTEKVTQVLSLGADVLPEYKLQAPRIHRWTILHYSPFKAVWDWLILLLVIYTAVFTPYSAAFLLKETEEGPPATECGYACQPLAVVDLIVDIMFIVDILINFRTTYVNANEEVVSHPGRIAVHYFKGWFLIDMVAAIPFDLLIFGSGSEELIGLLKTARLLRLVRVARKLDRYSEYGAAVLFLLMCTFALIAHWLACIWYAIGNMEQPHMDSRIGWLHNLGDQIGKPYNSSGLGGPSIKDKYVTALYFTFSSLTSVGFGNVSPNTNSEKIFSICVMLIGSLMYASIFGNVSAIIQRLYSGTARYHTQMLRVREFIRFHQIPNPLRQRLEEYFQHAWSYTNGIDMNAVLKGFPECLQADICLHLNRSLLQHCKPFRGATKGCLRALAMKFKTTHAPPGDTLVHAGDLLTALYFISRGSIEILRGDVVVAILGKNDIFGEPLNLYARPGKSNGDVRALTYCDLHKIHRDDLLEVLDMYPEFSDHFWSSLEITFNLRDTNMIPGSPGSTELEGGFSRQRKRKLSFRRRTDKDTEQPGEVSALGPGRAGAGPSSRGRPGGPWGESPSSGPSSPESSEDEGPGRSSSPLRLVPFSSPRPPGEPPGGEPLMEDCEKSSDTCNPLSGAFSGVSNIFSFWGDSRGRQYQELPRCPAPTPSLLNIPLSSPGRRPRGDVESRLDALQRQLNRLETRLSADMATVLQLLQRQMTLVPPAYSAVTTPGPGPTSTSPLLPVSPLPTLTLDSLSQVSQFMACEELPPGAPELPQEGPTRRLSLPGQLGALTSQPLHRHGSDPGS
Chain of Cytochrome P450 3A4 (Homo sapiens) (P08684 whole entry, looked up): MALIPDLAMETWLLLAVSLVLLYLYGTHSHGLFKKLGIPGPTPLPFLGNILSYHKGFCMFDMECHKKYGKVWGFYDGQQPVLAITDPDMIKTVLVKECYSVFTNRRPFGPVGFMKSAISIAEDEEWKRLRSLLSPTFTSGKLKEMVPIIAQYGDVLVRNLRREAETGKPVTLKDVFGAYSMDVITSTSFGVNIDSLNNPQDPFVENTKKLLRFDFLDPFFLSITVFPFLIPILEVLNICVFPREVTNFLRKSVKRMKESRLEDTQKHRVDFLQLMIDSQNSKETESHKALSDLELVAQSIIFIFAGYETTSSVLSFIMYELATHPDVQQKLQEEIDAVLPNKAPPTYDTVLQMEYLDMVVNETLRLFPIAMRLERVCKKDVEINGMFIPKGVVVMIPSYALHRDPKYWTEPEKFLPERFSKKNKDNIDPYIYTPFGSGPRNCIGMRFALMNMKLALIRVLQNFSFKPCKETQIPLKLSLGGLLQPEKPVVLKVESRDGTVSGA
Chain of Cytochrome P450 2C9 (Homo sapiens) (P11712 whole entry, looked up): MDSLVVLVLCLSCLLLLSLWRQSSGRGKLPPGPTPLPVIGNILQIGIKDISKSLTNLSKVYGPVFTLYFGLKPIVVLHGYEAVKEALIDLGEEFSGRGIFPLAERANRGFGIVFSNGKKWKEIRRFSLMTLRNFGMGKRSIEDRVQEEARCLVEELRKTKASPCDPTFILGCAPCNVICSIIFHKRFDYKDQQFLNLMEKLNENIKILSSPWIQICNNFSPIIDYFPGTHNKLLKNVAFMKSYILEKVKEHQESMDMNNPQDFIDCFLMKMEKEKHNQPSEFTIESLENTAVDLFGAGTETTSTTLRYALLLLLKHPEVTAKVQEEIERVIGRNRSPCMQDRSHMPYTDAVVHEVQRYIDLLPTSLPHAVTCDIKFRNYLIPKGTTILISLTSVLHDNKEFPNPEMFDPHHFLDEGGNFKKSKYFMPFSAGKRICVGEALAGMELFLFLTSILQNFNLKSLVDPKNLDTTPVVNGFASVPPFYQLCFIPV
Chain of Cytochrome P450 1A2 (Homo sapiens) (P05177 whole entry, looked up): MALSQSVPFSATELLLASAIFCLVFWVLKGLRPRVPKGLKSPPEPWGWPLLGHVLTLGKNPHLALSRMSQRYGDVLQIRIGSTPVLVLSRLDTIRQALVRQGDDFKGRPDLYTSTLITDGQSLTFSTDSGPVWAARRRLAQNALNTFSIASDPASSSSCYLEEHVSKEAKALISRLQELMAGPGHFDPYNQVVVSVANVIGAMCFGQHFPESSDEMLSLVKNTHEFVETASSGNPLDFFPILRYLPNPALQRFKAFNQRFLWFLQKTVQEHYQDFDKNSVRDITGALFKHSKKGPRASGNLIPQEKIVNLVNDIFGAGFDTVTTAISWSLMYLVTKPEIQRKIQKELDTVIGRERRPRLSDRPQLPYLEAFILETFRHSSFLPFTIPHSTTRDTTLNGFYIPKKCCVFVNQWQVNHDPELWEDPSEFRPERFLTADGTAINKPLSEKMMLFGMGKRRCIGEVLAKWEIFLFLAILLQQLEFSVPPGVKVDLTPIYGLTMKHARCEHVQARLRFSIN

In the case of `CNS(=O)(=O)Cc1ccc2[nH]cc(CCN(C)C)c2c1`, the Potency entry in test [1] and in test [2] was “inactive” each time.
On to `CCCCCCCCCC(=O)OCC`, for which the Potency entry in test [3], in test [2] and in test [4] was “inactive” throughout.
With `CC(C)CC=O`, the Potency result in test [1] and in test [2] was “inactive” throughout.
Regarding `Nc1nc(N)c2nc(CNc3ccc(C(=O)N[C@@H](CCC(=O)O)C(=O)O)cc3)cnc2n1`, the Potency entry in test [1] and in test [2] was “inactive” each time.
Regarding `CCCCCCCCCCCCCCC1CO1` (stereo unspecified), the Potency entry in test [3], in test [2] and in test [4] was “inactive” in each case.
On to `C#CCOC(=O)[C@@H](C)Oc1ccc(Oc2ncc(Cl)cc2F)cc1`, for which the Potency in test [1] was 5 µM (active).
As for `CCN(CC)C(C)=O`, the Potency entry in test [3], in test [2] and in test [4] was “inactive” throughout.
As for `CC[C@]12CCCN3CCc4c(n(c5ccccc45)C(=O)C1)[C@@H]32`, the Potency entry in test [1] is “inactive”. Moreover, the Potency in test [2] is 1.69 µM (active).
For the compound `CC(=O)/C(C)=C/C1C(C)=CCCC1(C)C` (stereo unspecified), in test [1], the Potency was 79.6 µM (active). Also, the Potency entry in test [2] is “inactive”.
With `O=C(C(=O)c1ccc(Br)cc1)c1ccc(Br)cc1`, the activity change, negative = inhibition in test [3] is -0.879% [at 23.6 µM]; in test [2], -1.71% [at 15.8 µM]; in test [4] it was 4.73% [at 23.6 µM].
With `O=c1[nH]cnc2ccccc12`, the Potency entry in test [3], in test [2] and in test [4] was “inactive” in each case.
With `CC(C)NCC(O)c1cc(O)cc(O)c1` (stereo unspecified), the Potency entry in test [3], in test [2] and in test [4] was “inactive” throughout.
With `C[Si](C)O[Si](C)(C)O[Si](C)(C)O[Si](C)C`, the Potency entry in test [1] and in test [2] was “inactive” each time.
In the case of `CC(=O)SCc1ccco1`, the Potency result in test [1] and in test [2] was “inactive” throughout.
Regarding `c1ccc(-c2nc[nH]c2-c2ccccc2)cc1`, in test [1], the Potency is 8.12 µM (active). The Potency result in test [2] was “inactive”.
On to `COc1ccc([C@@H]2Sc3ccccc3N(CCN(C)C)C(=O)[C@@H]2OC(C)=O)cc1`, for which the Potency entry in test [1] is “inactive”.
`CCCCCOC(=O)c1ccc(O)cc1`: in test [1], the Potency was 2.55 µM (active).
Regarding `Cc1cc(NC(=O)C(=O)O)cc(C)c1Oc1ccc(O)c2c1CCC2`, in test [3], the Potency is 35.6 µM (active). The Potency result in test [2] and in test [4] was “inactive” in each case.
Consider `Cc1cc(O)ccc1N`, for which the Potency in test [1] is 17.9 µM (active). In addition, the Potency result in test [2] is “inactive”.
Regarding `Nc1nc(CC(=O)O)cs1`, the Potency result in test [1] is “inactive”.
On to `CN(C(=O)CCCOc1ccc2[nH]c(=O)ccc2c1)C1CCCCC1`, for which the Potency result in test [1] and in test [2] was “inactive” each time.
On to `CC(C)(C)C(=O)OCOP(=O)(COCCn1cnc2c(N)ncnc21)OCOC(=O)C(C)(C)C`, for which the Potency result in test [1] and in test [2] was “inactive” throughout.
With `Cc1cc(C)c(S(=O)(=O)O)cc1N=Nc1cc(S(=O)(=O)O)c2ccccc2c1O`, the Potency in test [3] was 63.3 µM (active). The Potency result in test [2] and in test [4] was “inactive” in each case.
`CC1(C)CCC(C)(C)c2cc(NC(=O)c3ccc(C(=O)O)cc3)ccc21`: the Potency result in test [1] and in test [2] was “inactive” throughout.
`CN1CCN(C2=Nc3ccccc3Sc3ccc(Cl)cc32)CC1`: the Potency result in test [1] is “inactive”.
For `COC(Cc1ccccc1)OC`, the Potency entry in test [1], in test [2] and in test [4] was “inactive” each time.
Take `CC(C(=O)O)c1ccc(C(=O)c2ccccc2)s1` (stereo unspecified): the Potency in test [1] was 9.11 µM (active). The Potency entry in test [2] and in test [4] was “inactive” throughout.
Consider `CCCCOc1ccc(CC(=O)NO)cc1`, for which, in test [1], the Potency is 15.5 µM (active). The Potency result in test [2] and in test [4] was “inactive” each time.
On to `CC(C)(C)c1cc(CCC(=O)OCC(COC(=O)CCc2cc(C(C)(C)C)c(O)c(C(C)(C)C)c2)(COC(=O)CCc2cc(C(C)(C)C)c(O)c(C(C)(C)C)c2)COC(=O)CCc2cc(C(C)(C)C)c(O)c(C(C)(C)C)c2)cc(C(C)(C)C)c1O`, for which the Potency in test [1] was 6.75 µM (active). Also, the Potency entry in test [2] and in test [4] was “inactive” each time.
For the compound `CC(=O)[C@@]1(O)CC[C@H]2[C@@H]3C[C@H](C)C4=CC(=O)CC[C@]4(C)[C@H]3CC[C@@]21C`, the Potency result in test [1], in test [2] and in test [4] was “inactive” each time.
On to `FC(F)(F)C(F)(F)C(F)(F)C(F)(F)C(F)(F)C(F)(F)CCI`, for which the Potency entry in test [1], in test [2] and in test [4] was “inactive” in each case.
